Here are results for 116 molecules from PubChem BioAssay AID488969 (Vanderbilt High Throughput Screening Facility, 2010).

Whole data set: some 110,000 compounds, median “z-score” near -0.1, cut for the highest 2% near 2. What follows is part of a selection rich in the highest values, with near analogues and random picks from the rest. Activity calls are given as the source filed them.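 The calls were made as follows: active = z-score in the third read window above 3 or below -3; inactive = the rest.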

The target of the test is Metabotropic glutamate receptor 8 (Rattus norvegicus) (UniProt P70579). As to the kind of experiment: rat mGluR8 modulators via GIRK flux, primary screen, cell-based, thallium flux, HTS (AID 488969). The conditions noted are these: HEK293 rat mGluR8, GIRK (G protein-gated inwardly rectifying potassium channel) thallium flux, FluoZin2; at 10 µM; stronger effect = higher value; submaximal glutamate (EC20) added with thallium.
Chain of Metabotropic glutamate receptor 8 (Rattus norvegicus) (P70579 whole entry, looked up): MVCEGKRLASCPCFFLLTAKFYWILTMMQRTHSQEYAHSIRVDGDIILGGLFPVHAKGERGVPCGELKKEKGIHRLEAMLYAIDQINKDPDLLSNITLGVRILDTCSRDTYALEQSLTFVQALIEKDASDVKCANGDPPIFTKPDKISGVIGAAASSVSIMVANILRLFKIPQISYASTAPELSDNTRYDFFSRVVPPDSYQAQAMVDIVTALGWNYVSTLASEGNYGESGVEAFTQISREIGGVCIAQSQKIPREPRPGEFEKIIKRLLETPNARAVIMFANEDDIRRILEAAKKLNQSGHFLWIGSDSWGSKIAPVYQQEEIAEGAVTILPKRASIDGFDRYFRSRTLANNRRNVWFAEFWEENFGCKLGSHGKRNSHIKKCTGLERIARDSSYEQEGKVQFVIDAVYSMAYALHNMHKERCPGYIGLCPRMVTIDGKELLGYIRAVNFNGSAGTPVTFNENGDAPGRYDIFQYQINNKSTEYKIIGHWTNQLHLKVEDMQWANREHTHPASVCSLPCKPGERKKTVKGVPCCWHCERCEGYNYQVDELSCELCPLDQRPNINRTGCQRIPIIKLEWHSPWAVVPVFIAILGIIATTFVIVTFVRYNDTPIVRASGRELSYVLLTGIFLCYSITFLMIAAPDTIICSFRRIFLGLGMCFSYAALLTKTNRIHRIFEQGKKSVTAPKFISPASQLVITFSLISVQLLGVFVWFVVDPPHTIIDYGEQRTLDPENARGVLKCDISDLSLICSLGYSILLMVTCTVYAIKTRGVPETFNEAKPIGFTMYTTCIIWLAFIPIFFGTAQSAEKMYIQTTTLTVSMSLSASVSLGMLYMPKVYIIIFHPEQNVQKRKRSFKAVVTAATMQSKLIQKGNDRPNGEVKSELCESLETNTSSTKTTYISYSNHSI
Molecule `CC(C)[C@H](NC(=O)OC(C)(C)C)c1nnc(SCC(=O)Nc2ccc(Br)cc2)o1` returned a z-score of -0.355.
With `CCOCCCn1c(SCC(=O)/C(C#N)=C(\C)N)nc2ccccc2c1=O`, the z-score turned out to be -0.243.
As for `O=C(NCCCN1CCCC1=O)c1ccccc1NS(=O)(=O)c1ccc(Br)cc1`, the figure is -0.938; as for `Cc1ccnc(N2CCC(C(=O)NNC(=O)COc3cccc4ccccc34)CC2)n1`, 0.336.
The molecule `Oc1oc(-c2ccccc2)nc1/C=N/c1nccs1` had a z-score of 1.54.
`Cc1c(NC(=O)/C(C#N)=C/c2cccs2)c(=O)n(-c2ccccc2)n1C`: the z-score stood at 0.559.
As for `O=C(c1ccco1)N1CCN(S(=O)(=O)c2ccc(Cl)s2)CC1`, the figure is -0.0642; as for `CCOc1ccc(NC(=O)Cn2nnc(-c3ccccc3NC(=O)c3cccs3)n2)cc1`, -0.124; as for `Cc1nonc1OCC(C)(COc1nonc1C)NC(=O)c1ccc(Cl)cc1`, -0.0555.
The molecule `COc1nc(N/N=C/c2cc3c(cc2Br)OCO3)nc(N2CCOCC2)n1` showed a z-score of -0.297.
The result for `CCC1(C)Cc2c(sc3nc(SC)n(Cc4ccccc4)c(=O)c23)CO1` (stereo unspecified) reads -0.216; that for `O=C(COc1ccc(Cl)cc1Cl)OCC(=O)N1CCCc2ccccc21`, -0.0629; that for `COc1ccc(NC(=O)Cn2nnc(-c3ccccc3F)n2)cc1Cl`, 0.202.
As for `CC(C)CC(=O)CN1C(=O)C2(OCCO2)c2ccccc21`, the figure is 6.5 (active).
As for `CCOC(=O)c1ccccc1NC(=O)c1cn(-c2ccc(OC)cc2)c(=O)c2ccccc12`, the figure is -0.291.
Turning to `O=C(Nc1cccc(-c2nnc(-c3ccccc3)o2)c1)C1CCCO1` (stereo unspecified), the z-score was 3.
`N#CC1=C(S)N(c2ccccc2)C(c2ccc(-c3cccc(Cl)c3)o2)NC1=O` (stereo unspecified) came in with a z-score of -0.292.
As for `Cc1ccc(C(=O)N/C(=C/c2ccco2)C(=O)Nc2cccc(C)c2)cc1`, the figure is -0.287; as for `O=C(COc1ccc(OCc2ccccc2)cc1)NC1CCOC1=O` (stereo unspecified), -0.0067.
Molecule `COc1ccc2cc3cc(C(=O)NC(C)C)oc3nc2c1` displayed a z-score of 0.629.
The result for `Cc1c(C2Nc3ccccc3NC3=C2C(=O)CC(C)(C)C3)cnn1C` (stereo unspecified) reads 4.64 (active).
The result for `Clc1ccc(Cc2ccc(SCc3ccccc3)nn2)c(Cl)c1` reads 3.48 (active); that for `Cc1ccc(NC(=S)c2nc3ccccc3s2)cc1`, 0.791.
The result for `COc1ccc(NC(=O)CSc2nnc(Cn3cnc4ccccc43)n2C)cc1` reads 0.66; that for `O=C(NC(=S)N1CCN(c2ccc(C(F)(F)F)cc2[N+](=O)[O-])CC1)c1cccs1`, 8.9 (active).
Consider `COCCNC(=O)c1ccccc1-c1nc(-c2ccccc2OC)no1`, for which the z-score was 0.0674.
Regarding `CCC1(CC)C(=O)N(C)C(=O)NC1=NCc1ccccc1`, the z-score was 0.146.
The result for `Cc1ccc(N2C(=O)CCSC23C(=O)Nc2ccccc23)cc1` (stereo unspecified) reads -0.0429.
As for `COCCCNC(=O)C(C#N)c1nc2ccccc2nc1N1CCCC1` (stereo unspecified), the figure is -0.459.
As for `Cc1cc(N2C(=O)CC(Cc3ccccc3)C2=O)no1` (stereo unspecified), the figure is -0.0586; as for `CCn1c(-c2cc(-c3ccccc3OC)nc3ccccc23)n[nH]c1=S`, 0.152.
For `Cc1ccc(NC(=S)NNc2ncc(C(F)(F)F)cc2Cl)cc1`, the z-score turned out to be 2.19.
As for `CCOc1ccc(C2c3c(oc4ccccc4c3=O)C(=O)N2CCCN2CCOCC2)cc1` (stereo unspecified), the figure is -0.851; as for `Cn1c(CNc2ccc(Cl)cc2)nnc1SCCN1CCCCC1`, 0.273.
As for `Cc1ccc(/C=C(\C#N)c2nc3ccccc3[nH]2)s1`, the figure is -0.0719; as for `COC(=O)c1ccc(NC(=S)NC(=O)c2cc(-c3ccccc3)nc3ccccc23)cc1`, 8.36 (active).
As for `CN(C)CCCNCCNC(=O)/C=N\O`, the figure is -0.494; as for `CCOc1cc(C2C(C#N)=C(N)OC(C)=C2C(C)=O)cc(Br)c1O` (stereo unspecified), -1.08; as for `CCN(/N=C/c1cccs1)c1cc(=O)n(C)c(=O)[nH]1`, -0.0804.
On to `Cc1c2ccccc2nc2c(F)c(NCCO)c(F)c(F)c12`, for which the z-score is -0.746.
The result for `CCSc1nnc(NC(=O)C(CC)(C(F)(F)F)C(F)(F)F)s1` reads -0.322; that for `Cc1ccc(C(=O)COc2ccccc2-c2ccccc2)cc1`, -0.229.
As for `O=C(NNC(=O)c1ccc(Cl)cc1Cl)c1ccncc1`, the figure is 0.97; as for `C=CCNC(=O)NC(=O)CSc1nc2cc([N+](=O)[O-])ccc2n1-c1cccc(C(F)(F)F)c1`, 2.75; as for `Cc1cc(C(=O)NCC(=O)OCC(=O)N(C)C2CCCCC2)ccc1[N+](=O)[O-]`, 0.828.
The result for `CCc1ccc(NC(=O)c2cnc3n(c2=O)CCS3)cc1` reads 2.53; that for `CCN(CC)C(=O)c1sc(NC(=O)c2ccc(C)c([N+](=O)[O-])c2)c(C#N)c1C`, 0.0677; that for `COCCCNS(=O)(=O)c1ccc(SC)cc1`, -0.232.
For the molecule `CCCN(CCC)CCNC(=O)C(NS(=O)(=O)c1ccc2c(c1)CCC(=O)N2)c1ccccc1` (stereo unspecified), the z-score was 10 (active).
As for `N#Cc1cc2cc3c(cc2nc1N1CCOCC1)OCO3`, the figure is -0.918; as for `CC1(C)CC(=O)c2c(nn(-c3ccccc3)c2N)C1`, -0.372; as for `Cc1ccc(C)c(OCC(=O)Nc2nc3ccc([N+](=O)[O-])cc3s2)c1C`, 2.46.
For the molecule `Cc1ccccc1NCc1ccc(O)c2ncccc12`, the z-score is 0.65.
The result for `Nc1sccc1C(=O)c1ccccc1` reads 11 (active); that for `O=C(c1ccccc1)N(Cc1ccc(F)cc1)C1CCS(=O)(=O)C1` (stereo unspecified), -0.0413.
As for `COc1ccc(CNC(=O)C/C(C)=N/NC(=O)Cc2ccc(OC)c(OC)c2)cc1`, the figure is 0.123.
As for `CC/C(C)=N/NC(=S)NCc1ccco1`, the figure is 0.0671.
For `Cc1ccc(NC(=S)N/C(=N/S(=O)(=O)c2ccccc2)c2ccccc2)cc1`, the z-score is 1.36.
As for `COc1ccc(/C=N/Nc2cc(C)nc(NS(=O)(=O)c3ccc(C)cc3)n2)cc1`, the figure is -0.501; as for `CCOC(=O)Cn1c(=O)oc2cc(S(=O)(=O)NCCCc3ccccc3)ccc21`, 3.36 (active).
Regarding `O=C(CN1C(=O)c2ccccc2C1=O)Nc1sc2c(c1C(=O)NCC1CCCO1)CCC2` (stereo unspecified), the z-score is 4.33 (active).
As for `O=C(Cc1nc(=O)c2ccccc2s1)Nc1ccccc1`, the figure is -0.368.
As for `O=C(O)C1CC(=O)N(Cc2cccs2)C1` (stereo unspecified), the figure is 0.254; as for `O=c1[nH]c2ccccc2n1CCC1CCCCC1`, 5.05 (active).
The result for `COc1ccc(CCNC(=S)NC(=O)c2ccccc2)cc1OC` reads 0.202; that for `COC(=O)C1=C(C(=O)c2ccccc2)C(c2ccc(OC)c(OC)c2)Nc2nnnn21` (stereo unspecified), 0.0695; that for `COC(=O)C1C2C=CC3(CN(Cc4ccco4)C(=O)C13)O2` (stereo unspecified), 0.49.
Regarding `CC(C)CNS(=O)(=O)c1ccc(OCC(=O)Nc2ccc3c(c2)OCO3)c(Cl)c1`, the z-score was -0.19.
As for `COc1ccccc1C(OC(=O)c1ccco1)C(=O)NC(C)(C)C` (stereo unspecified), the figure is -0.346; as for `O=C(N/N=C\CCc1ccccc1)c1ccco1`, 0.322.
`CCCc1cc(-c2nc(-c3ccc(Br)cc3)cs2)ccn1` had a z-score of 0.0465.
Take `c1ccc2nc3c(cc2c1)CCCCCC3`: the z-score is -0.0331.
As for `CCOC(=O)C(CCCCOc1cccc(CC)c1)C(=O)OCC`, the figure is 3.18 (active).
The result for `COc1ccc(NC(=S)NC(NC(=O)c2ccccc2Cl)C(Cl)(Cl)Cl)c([N+](=O)[O-])c1` (stereo unspecified) reads -0.469; that for `O=C(O)c1cc(NCc2ccccc2C(F)(F)F)ccc1N1CCOCC1`, -0.168; that for `CCCS(=O)(=O)N1CCCC(C(=O)NC2CCCCC2)C1` (stereo unspecified), 0.0604.
The result for `O=C(O)Cn1c(SCc2cccc3ccccc23)nc2ccccc21` reads 1.11; that for `NC(=O)N/N=C\c1cc(Br)ccc1O`, -0.265.
`Cc1ccc(S(=O)(=O)c2ccc(C)cc2)cc1` returned a z-score of -0.487.
As for `O=Cc1ccc(OC(=O)c2cc(Cl)nc3ccccc23)cc1`, the figure is -0.764.
As for `O=C(CN1CCC(n2nnc3cc(F)ccc32)CC1)N1CCc2ccccc2C1`, the figure is -0.899.
As for `Cc1nn(C)c(C)c1S(=O)(=O)N(CC(=O)NCCCOC(C)C)c1ccc(C(C)C)cc1`, the figure is -0.0899; as for `CC(C)CCNC(=O)CSc1nc2ccsc2c(=O)n1NC(=O)c1ccccc1`, -0.0204; as for `CC1CC1C(=O)NCCc1ccc(Cl)cc1` (stereo unspecified), 1.05.
Consider `O=c1c2ccccc2sc2ccc(Cl)cc12`, for which the z-score came out at -0.316.
The result for `O=C(c1ccccc1Cl)N1CCc2ccccc2C1` reads -1.42; that for `CCCOc1ccc(C(=O)NNC(=S)NC(=O)CC)cc1`, 3.01 (active); that for `COc1ccc(Sc2cc(C(F)(F)F)nc(-c3ccccn3)n2)cc1`, -0.417.
Take `Cc1cc(Cl)ccc1N=C1N=C(N)c2ccccc21`: the z-score turned out to be -1.75.
As for `COc1ccccc1NC(=O)c1sc2nc(-c3ccco3)ccc2c1N`, the figure is 0.132; as for `CN(C1CCCCC1)S(=O)(=O)c1ccc(NC(=O)C2CCCCC2)cc1`, -0.089; as for `Cc1ccc(C(CCN)c2ccco2)cc1` (stereo unspecified), 0.345.
As for `CCOC(=O)Cn1c(C)cc(=O)c2cccc(C)c21`, the figure is -0.0778.
The result for `CCCn1c(SCC(=O)N2CCN(c3ccccc3)CC2)nc2ccccc2c1=O` reads -0.496; that for `O=C(NC(=S)N1CCCc2ccccc21)c1ccc(Cl)cc1`, 15.6 (active).
`O=[N+]([O-])c1ccc(-c2cn(-c3ccc(Cl)cc3)c(=S)[nH]2)cc1` had a z-score of 2.83.
In the case of `COc1cc(NC(=O)c2ccc(C)cc2)c(OC)cc1NC(=O)CN1CCCCC1`, the z-score amounted to 2.37.
The result for `COc1cc(C2NC(=O)NC(C)=C2C(=O)NCc2ccccc2)c(Cl)cc1O` (stereo unspecified) reads 0.0361.
As for `O=c1oc2ccccc2cc1-c1csc(NN=C2CCCC2)n1`, the figure is -0.3.
The result for `COC(=O)c1c(NC(C)=O)sc2c1CCCC2` reads -0.117; that for `CCOC(=O)c1ccc2ncc(C(=O)OCC)c(NCCN(C)C)c2c1`, -0.571; that for `S=c1sc(SCCOc2ccccc2)nn1-c1ccccc1`, -0.317.
The molecule `Oc1[nH]c2ccccc2c1N=Nc1nc2ccccc2s1` registered a z-score of 2.12.
As for `CC1=NN(c2ccccc2)C(=O)C1C(=O)c1ccc(Cl)cc1` (stereo unspecified), the figure is 2.14; as for `COc1ccc(OC)c(NC(=O)Cn2c(CCC(=O)O)ccc2-c2cccs2)c1`, -0.116.
As for `Cc1nn(-c2ccccc2)c(C)c1/C=N/NC(=O)CSc1nnc(-c2ccccc2)n1-c1ccc(Cl)cc1`, the figure is 0.0544.
In the case of `Cc1cc(C)n(-c2nnc(C)n2NC(=O)c2cccc(Cl)c2)n1`, the z-score worked out at 0.0281.
`COC(=O)[C@H](CCSC)NC(=O)N1CCC(C)CC1`: the z-score came out at 0.07.
Regarding `CC(=O)Nc1cccc2c1C(=O)N(c1ccc(C)cc1)C2=O`, the z-score is 0.845.
For `COc1ccc(-c2cc(C(F)F)n3ncc(C(=O)N4CCN(C)CC4)c3n2)cc1`, the z-score came to -0.201.
In turn, `c1ccc2c(c1)ncn2CCC1CCCCC1` registered a z-score of 0.093.
As for `CC(/C=N\NC(=O)c1cccnc1)c1ccccc1` (stereo unspecified), the figure is -0.201; as for `Cc1nn2c([nH]c(=O)c3ccccc32)c1C=O`, 0.184; as for `CNC(=S)N1CCN(c2cccc(OC)c2)CC1`, 0.273.
The result for `CCCC1COC(Cn2cncn2)(c2ccc(C)cc2)O1` (stereo unspecified) reads 10.6 (active).
As for `O=C(CCc1ccc(S(=O)(=O)N2CCOCC2)cc1)NN=C1CCCCCCC1`, the figure is -0.592.
